High-throughput results as filed in PubChem.
The full list was thinned out, with hits kept by preference.
Dicer inh: blocks human Dicer maturation of pre-miR-21 | 47,000 compounds, 6% hits | z-score at 25 µM | cat-ELCCA pre-miR-21 Dicer processing, chemiluminescence; active compounds read high | Q9UPY3; in the data active means z-score above about 3, passing the limit was not always enough;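 further: plate controls were vehicle for no effect and no enzyme for full effect; higher signal means more uncleaved substrate so more Dicer inhibition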
Numbers without * were called inactive.

SMILES	Dicer inh
Cc1ccnc(NC(c2ccc(N(C)C)cc2)c2ccc3cccnc3c2O)c1 (centres undefined)	6.27
COc1cc(C2c3c(oc4ccccc4c3=O)C(=O)N2c2ccc(C)cn2)ccc1O (centres undefined)	4.32*
Cc1cc(Oc2ccccc2F)nc(N)n1	0.15
COc1ccc(-c2ncnn2-c2ccc(Cl)cc2)cc1	2.18
O=C(O)c1ccccc1Sc1cc(C(=O)O)c(Sc2ccccc2C(=O)O)cc1C(=O)O	-0.1
COc1cc(OC)c(/C=C2\N=C(c3ccccc3)OC2=O)c(OC)c1	-1.68
O=C(Nc1nnc(SCc2ccccc2)s1)c1cc2ccccc2c(=O)o1	-1.78
COCCN1C(=O)C(=O)/C(=C(\O)c2ccc(Cl)cc2)C12C(=O)N(C)c1ccccc12 (centres undefined)	-0.97
CC(C)n1cnc2cc(NCc3ccco3)ccc21	-0.27
O=C1C(=O)N(CCCN2CCOCC2)C(c2cccnc2)/C1=C(\O)c1ccc(F)cc1 (centres undefined)	3.45*
CCOC(=O)c1c(Nc2c(C)cccc2C)sc(C(=O)c2ccc(Br)cc2)c1N	-1.22
CC(C)CSc1nnc2[nH]c(=O)cc(N)n12	2.42
NC(=S)Nc1ccccc1C(F)(F)F	-0.1
CC(C)NC(=O)ONC(=O)c1csc(-c2cccnc2)n1	0.59
O=S(=O)(c1ccc2ccccc2c1)N1CCN(Cc2ccc3c(c2)OCO3)CC1	6.61*
Clc1cccc(CN2CCN(C3CCCCC3)CC2)c1	-0.93
CCOC(=O)C(=CNc1cc(C(F)(F)F)ccc1NCCc1ccccc1)C(=O)OCC	-0.02
O=C(/C=C/C(=O)Oc1ccc(Cl)cc1Cl)Oc1ccc(Cl)cc1Cl	3.7*
O=C(c1cccs1)n1nccc1/C=C/c1c(Cl)cccc1Cl	0.6
Clc1cc(Cl)cc(-c2nc(SCc3ccc(Cl)cc3Cl)n[nH]2)c1	-1.63
CCC1(CC)COC2(OC1)C(=O)Nc1ccccc12	1.25
CC1=C(C(=O)OCCc2ccccc2)C(c2ccsc2)C2=C(CCCC2=O)N1 (centres undefined)	3.75*
C#CCOc1ccc(C2C3=C(CC(C)(C)CC3=O)NC3=C2C(=O)CC(C)(C)C3)cc1	-1.73
CCCCCCSc1nnc2[nH]c(=O)cc(N)n12	3.82*
O=C1SC(Nc2ccccc2Br)C(=O)N1c1ccccc1 (centres undefined)	-0.13
SMILES	Dicer inh
Clc1ccc(CNc2nc3ccccc3n2CCN2CCCCC2)cc1	3.23*
CCC(CC)c1nc2cc(OC)c(OC)cc2c(=O)o1	0.71
CCN1C(=O)c2cccc3c(S(=O)(=O)Nc4cc(C)on4)ccc1c23	-2.38
CCC1(c2ccccc2)C(N)=Nc2ccccc21 (centres undefined)	0.8
CCOc1ccc(S(=O)(=O)N2CCSC2c2ccc(OC)c(OC)c2)cc1 (centres undefined)	3.3*
Cc1nn2c(=O)c(NC(=O)c3ccc(Cl)cc3)cnc2s1	-0.21
CCOC(=O)c1c(C)[nH]c(C(=O)CN2CCCCC2)c1C	-0.74
CC(C)(O)c1cc(C(F)(F)F)cc(C(F)(F)F)c1	0.04
O=C(c1ccc(Cl)cc1)N1CCS(=NS(=O)(=O)c2ccc(Cl)cc2)CC1	0.6
FC(F)(F)c1cnc(Sc2cccs2)c(Cl)c1	-2.15
CN=C(Nc1cccc(Cl)c1)SC	1.03
CC(C)(C)OC(=O)NCCNS(=O)(=O)c1ccc(N2C(=O)CC3(CCCC3)C2=O)c(Cl)c1	0.1
COc1ccc(OC)c(C2C(C(=O)OCC(C)C)=C(C)NC3=C2C(=O)CC(c2cccs2)C3)c1 (centres undefined)	3.1*
OCC(CO)(CO)NC(=S)Nc1ccc(I)cc1	0.98
FC(F)(F)c1cccc(N2CCN(c3nc(-c4ccc(Cl)cc4)cs3)CC2)c1	-3.21
Cc1ccc(S(=O)(=O)Nc2ccc(O)c3ncccc23)cc1	15.4*
O=c1cc(CSc2ccc(Cl)cc2)[nH]n1-c1ccccc1	35.1
COc1ccc(Nc2nc3c4ccccc4n(C(C)=O)c3s2)cn1	-1.24
CCOc1c(Nc2ccccc2O)c(=O)c1=O	4.12*
CC1O[C@]2(C)OC1[C@]1(C)OC(C)[C@H]2O1 (some centres undefined)	-0.31
COc1ccc(/C=C/C#N)c(Cl)c1OC	-1.05
O=C1c2ccccc2C(=O)N1CNc1ccccc1Oc1ccc(Cl)cc1Cl	-0.05
O=C(Nc1ccc2oc(-c3cccc4ccccc34)nc2c1)c1ccc([N+](=O)[O-])o1	1.69
O=C(O)CCC(=O)Nc1sc2c(c1C(=O)Nc1ccccc1)CCC2	2.25
COC(=O)c1ccsc1NC(=O)CN1c2cccc3cccc(c23)S1(=O)=O	1.85
SMILES	Dicer inh
CC1(C)CC(=O)C2=C(C1)Nc1ncnn1C2c1ccccc1 (centres undefined)	1.87
CCCN1C(=O)C2(/C(=C(/O)c3ccccc3)C(=O)C(=O)N2CCCOC)c2ccccc21 (centres undefined)	5.02*
Cc1noc2ncnc(SCC(=O)Nc3cc(Cl)cc(Cl)c3)c12	-1.07
Cn1c(N)c(C(C[N+](=O)[O-])c2ccc(Cl)cc2Cl)c(=O)n(C)c1=O (centres undefined)	3.43*
COc1ccc(Br)c(C(=O)/C(C#N)=C/c2ccc(N(C)C)cc2)c1	6.19*
C#CCC1(c2ccccc2)C(=O)c2ccccc2C1=O	0.75
CCCc1c(Cc2c(F)cccc2Cl)c(=O)oc2cc(OS(C)(=O)=O)ccc12	0.67
CSc1n[nH]c(-c2cc(C(F)(F)F)cc(C(F)(F)F)c2)n1	43.1
CCCCOC(=O)C1=C(C)NC2=C(C(=O)CC(C)(C)C2)C1c1ccc2c(c1)OCO2 (centres undefined)	0.07
c1ccc(CN2CCC(N3CCN(C4CCCCC4)CC3)CC2)cc1	0.42
CCc1ccc(C(=O)/C=C/Sc2nc3ccc(C)cc3[nH]2)cc1	0.92
CN(C)CCNc1cc(-c2ccccc2)nc2ccccc12	0.23
CSc1ccc(/C=N/Nc2ccc(Cl)cc2Cl)s1	5.18
O=C1CCCC2=C1C(c1ccc3c(c1)OCO3)n1nc(-c3cccc(Cl)c3)nc1N2 (centres undefined)	4.07*
COc1ccc(Oc2ccc(C(F)(F)F)c(NC(=O)C3CCC3C(=O)O)c2)cc1 (centres undefined)	0.06
Cc1ccccc1OC1C(=O)N(Cc2ccc3c(c2)OCO3)C1c1ccc2c(c1)OCO2 (centres undefined)	0.63
COc1ccc(-c2c(C(F)(F)F)oc3c(CN(C)C)c(O)ccc3c2=O)cc1OC	-0.28
CCc1ccnc(NS(=O)(=O)c2ccc(C)cc2)c1	0.38
O=C1CS(=O)(=O)N(Cc2c(F)cccc2Cl)c2ccccc21	-0.02
O=C1CC(c2nc3ccccc3n2CCc2ccccc2)CN1c1ccccc1 (centres undefined)	4.31*
CCc1nnc2sc(-c3ccc(N)cc3)nn12	3.38*
CCOC(=O)c1cnc(C(F)(F)F)nc1NNC(=O)c1ccc(Cl)cc1	3.2*
C#CCSc1nnc2[nH]c(=O)cc(N)n12	2.7
COCCCNC(=O)C(=O)NCc1ccco1	-1.23
CC(=O)N(O)CC(=O)Nc1ccccc1C(=O)c1ccccc1	0.94
SMILES	Dicer inh
CCOC(=O)CNC(=O)c1ccc([N+](=O)[O-])o1	2.58
CS(=O)(=O)Nc1ccc(S(=O)(=O)Nc2ncccn2)cc1	-4.63
COc1cc([N+](=O)[O-])c(OC)cc1SCC(=O)NNC(=S)Nc1cccc(Cl)c1	-0.45
O=[N+]([O-])c1ccc2nc(-c3ccccc3)c(-c3ccccc3)nc2c1	-2.81
Cc1cc(C)c2c(c1)-c1cc(C)nn1C(c1ccc(O)cc1O)N2 (centres undefined)	1.41
Cc1ccc(N2C(=O)C3C4C=CC(CC4)C3C2=O)c(Br)c1 (centres undefined)	1.27
Cc1cccc(C)c1NC(=S)N(CCC#N)C1CCCCC1	-0.56
Cc1c(C)c(C)c(S(=O)(=O)NN(C)c2ccc(C#N)cc2[N+](=O)[O-])c(C)c1C	0.1
Cc1c(/C=N/Nc2ccccn2)sc2ccccc12	2.98
Cc1ccc(-c2nc(NC(=O)CSc3nnc4ccccn34)ns2)cc1	1.57
Cc1ccc(N2C(=O)C3CCC(C)CC3C2=O)cc1 (centres undefined)	0.19
O=C(O)/C=C/C(=O)Nc1ccc(C2CCCCC2)cc1	1.35
COc1ccc(CCN2C(=O)CSC2=Nc2cc(Cl)cc(Cl)c2)cc1OC	-0.84
